Reference: PubChem BioAssay (NCATS)
Records with an inconclusive call do not appear. A call without a number means that no potency is given here. The source made the active and inactive calls. Unless noted, the call rests on the fitted dose curve; in most records, active means well fitted curve in the direction sought with a large enough effect; inconclusive means small, poorly fitted or top-dose-only effect, or another doubt; inactive means no such curve, though single readings can be large; an effect the other way counts as inactive or inconclusive.

Key:
[1] = Cytometric Cell-Based qHTS for Inhibitors of the mTORC1 Signaling Pathway in MEF (Tsc2-/-, p53-/-) Cells (AID 2660);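 further: Tsc2 and p53 null MEFs carrying empty vector with compound for 24 h; percent of cells above a phospho-rpS6 to PI ratio cutoff in each well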
Outline: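 Immunofluorescence qHTS of rpS6 Ser235/236 phosphorylation: MEFs (Tsc2-/-, p53-/-) treated 24 h, 37 C, in DMEM + 10% FBS. Alexa-488 signal normalized to PI count, referenced to rapamycin (7.5 nM) and DMSO; PI cell number recorded for viability.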

[2] = High Content Imaging Cell-Based qHTS for Inhibitors of the mTORC1 Signaling Pathway in MEF (Tsc2-/-, p53-/-) Cells (AID 2666); conditions: at 38.3 µM (top of the series);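 further: percent of cells scored positive for phospho-rpS6 Ser235/236 immunostaining by imaging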
Outline: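 Cells were plated, dosed with compound after 24 hrs, and incubated another 24 hrs at 37 degree Celsius. Fixed cells were immunostained for phospho-rpS6 Ser235/236 and counterstained, and the normalized signal was scored as % active cells against rapamycin and DMSO controls.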

[3] = High Content Imaging Cell-Based qHTS for Inhibitors of the mTORC1 Signaling Pathway in MEF Cells (AID 2667);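 further: Tsc2-/- p53-/- MEFs stably re-expressing wild-type Tsc2 exposed 24 h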
Outline: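 Immunofluorescence for rpS6 phosphorylation in MEFs of Tsc2-/-, p53-/- background rescued with WT Tsc2. Compound exposure lasted 24 hrs. Inhibition was scored against rapamycin-treated control wells.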

[4] = Cytometry Cell-Based qHTS for Inhibitors of the mTORC1 Signaling Pathway in MEF cells (AID 2668);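 further: Tsc2-/- p53-/- mouse embryonic fibroblasts stably re-expressing wild-type Tsc2; percent cells positive for phospho-rpS6 Ser235/236 relative to propidium iodide stain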
Outline: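 MEFs (Tsc2-/-, p53-/- stably expressing WT Tsc2) treated 24 h at 37 degree Celsius, fixed, stained with Alexa-488 anti-phospho-rpS6 Ser235/236 and propidium iodide; Acumen laser scanning. Reported as % positive cells, phospho-S6 normalized to PI.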

[5] = target: Ubiquitin carboxyl-terminal hydrolase 2 (Homo sapiens) (UniProt O75604); assay: qHTS Validation Assay for Inhibitors of Ubiquitin-specific Protease USP2a Using CHOP2 as the Reporter (AID 463106)
Outline: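 10nM USP2 core + cpd, 30min RT; add 25nM Ub-CHOP2/25nM substrate; 60min RT; FI 485/531nm. Buffer Tris pH 8.0, CaCl2, BME, CHAPS. Norm. to NEM = 100% inhibition; time-zero read flags fluorescent artifacts.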

[6] = target: Tumor susceptibility gene 101 protein (Homo sapiens) (UniProt Q99816); assay: qHTS Validation Assay for Iinhibitors of HIV-1 Budding by Blocking the Interaction of PTAP/TSG101 (AID 485342; calls by dose curve)
Outline: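 Tsg101 binding domain (10 uM) with FITC-labeled PTAP peptide (50 nM) in HEPES pH 7.5 buffer, 20 min at r.t. with compounds. Binding measured by fluorescence polarization.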

[7] = target: Beta-2 adrenergic receptor (Homo sapiens) (UniProt P07550); assay: qHTS validation assay of beta-arrestin-biased ligands of beta2-adrenergic receptor (AID 485366)
Outline: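 Arrestin-recruitment (Tango) reporter: ligand-bound beta2-AR recruits beta-arrestin, releasing tTA, which upregulates luciferase. Titrations of up to 46 microM incubated 18 hr at 37 degrees C before luminescent readout.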

[8] = target: Flap endonuclease 1 (Homo sapiens) (UniProt P39748); assay: qHTS Validation Assay for the Inhibitors of Human Flap endonuclease 1 (FEN1) (AID 488816)
Outline: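 Readings taken at 0 and 15 min after starting the reaction with 50 nM (final) substrate supplied the signal. Compounds had first sat with 10 nM FEN1 reagent for 15 min at room temperature. Values come from Hill-equation concentration-response fits.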

[9] = target: Methanococcus maripaludis chaperonin (MmCpn) (UniProt Q6LX38); assay: High-Throughput Screening for Modulators of Cytosolic Chaperonin Activity: MmCpn Primary Screen (AID 488978);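 further: 50 nM MmCpn enzyme hydrolysing 30 µM ATP at 37 °C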
Outline: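 MmCpn at 50 nM final was preincubated 5 min at RT with compound. ATP was then added at 30 uM final for 10 min at 37 C. ADP formed was detected by Transcreener HTRF (665/590 nm).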

[10] = target: D(1A) dopamine receptor (Homo sapiens) (UniProt P21728); assay: HTS Assay for Allosteric Agonists of the Human D1 Dopamine Receptor: Primary Screen for Agonists (AID 488981)
Outline: (§1)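 Calcium flux in an inducible, force-coupled HEK293 Trex D1 line (overnight at 30 C): agonist mode is the 180 s kinetic read after compound; potentiator mode is the following 180 s read after dopamine at EC20.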

[11] = target: D(1A) dopamine receptor (Homo sapiens) (UniProt P21728); assay: HTS Assay for Allosteric Agonists of the Human D1 Dopamine Receptor: Primary Screen for Potentiators (AID 488982)
Outline: as §1

[12] = Validation screen for small molecules that induce genotoxicity in human embryonic kidney (HEK293T) cells expressing luciferase-tagged ELG1 (AID 493106)
Outline: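 Luminescence from an ELG1-luciferase fusion serves as the read-out, rising when genetic stress elevates ELG1 protein. HEK293T reporter cells (2,000 per well) received 23 nL compound, incubated 16 hr at 37 °C, then ONE-Glo for 30 min at room temperature.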

[13] = qHTS for Inhibitors of Cell Surface uPA Generation: Validation Assay (AID 493164)
Outline: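 RAW 264.7 cells (4000/well) were plated overnight, then exposed for 18 h at 37 C, 5% CO2 to compounds in a 7-point 1:5 titration (2.45 nM–38.3 uM final). Intracellular ATP was read by ATP-Lite luminescence.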

[14] = target: Peptidyl-prolyl cis-trans isomerase NIMA-interacting 1 (Homo sapiens) (UniProt Q13526); assay: qHTS Validation Assay to Find Inhibitors of Pin1 (AID 504536; active means well fitted inhibition curve with a large enough effect in the polarisation, with a control signal flat, not every such curve was filed as active; the % refers to the polarisation)
Outline: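 Fluorescence polarization competition: compounds (titration) displace HiFluor-488-labeled Pin1-1b peptide from Pin1 (0.3 uM final) in pH 7.5 HEPES buffer with DTT, 10 min at room temperature; %Activity normalized to no-enzyme wells, curves fitted.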

[15] = target: Phosphoglycerate kinase, glycosomal (Trypanosoma brucei brucei) (UniProt P07378); assay: qHTS Validation Assay to Find Inhibitors of Phosphoglycerate Kinase (AID 504547)
Outline: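 Inhibition of the enzyme is judged by a Kinase-Glo Plus luminescent signal following a one-hour incubation at room temperature. Because 1,3-BPG is unstable, it is made in situ by GAPDH at 100nM final; no-PGK wells define the baseline.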

[16] = target: phosphoglycerate mutase (Leishmania major) (UniProt Q4Q090); assay: qHTS Validation Assay to Find Inhibitors of Phosphoglycerate Mutase (AID 504548);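 further: end-point luminescence from Kinase-GloPlus after the PGAM reaction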
Outline: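 L. major PGAM (1.25nM final) was added to substrate buffer and pinned compound, incubated 45 minutes at room temperature, then Kinase-GloPlus added; luminescence read after 10 minutes. Buffer: 100 mM TEA pH 7.6, 5 mM MgCl2, 0.01% Tween-20.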

[17] = qHTS for Inhibitors of ATXN expression: Validation (AID 588378); further: nearly all actives have a fitted effect of over 75% in size
Outline: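 HEK293 cells carrying ATXN2-firefly luciferase reporter, treated with compound 24 h at 37 °C. Viability read first by CellTiter-Fluor (405/525 nm), then reporter expression by Bright-Glo luminescence; controls were a known ATXN2 expression inhibitor and a luciferase inhibitor.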

[18] = target: Glutaminase kidney isoform, mitochondrial (Homo sapiens) (UniProt O94925); assay: qHTS for Inhibitors of Glutaminase (GLS): LOPAC Validation (AID 624146);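 further: glutamate product detected by oxidase and peroxidase coupled Amplex red fluorescence gain; nearly all actives have a fitted effect of over 60% in size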
Outline: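 Human kidney-isoform GLS in 45 mM KH2PO4 pH 8.2, 0.02% Tween-20, with compound, started with 1mM L-Glutamine (added stock). Glutamate oxidase/HRP/Amplex red coupled fluorescence read at start and after 30 min at RT.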

[19] = qHTS of Trypanosoma Brucei Inhibitors: LOPAC Validation (AID 624147)
Outline: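 TbPYK + substrate in 50 mM TEA pH 7.2, 100 mM KCl, 10 mM MgCl2, 0.05% BSA, 0.01% Tween-20; cpd pinned; ADP 130 uM final; 45 min RT; Kinase-Glo Plus 10 min; luminescence endpoint.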

[20] = target: Glucagon-like peptide 1 receptor (Homo sapiens) (UniProt P43220); assay: qHTS of GLP-1 Receptor Agonists: LOPAC Validation (AID 624148);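 further: luminescence from a luciferase reporter switched on by cAMP; higher luminescence signal means agonism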
Outline: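 Agonism scored as increased luciferase luminescence driven by cAMP in HEK293 clones carrying GLP-1R. Cells settled 12 hours, received compound for 4-6 hr at 37 deg C, 5% CO2, and were read after 12 min detection reagent at RT.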

[21] = qHTS of Nrf2 Activators: LOPAC Validation (AID 624149)
Outline: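 Luminescence read-out of ARE-luciferase activation: AREc32_Fluc cells treated with compounds for 24 hr at 37 deg C, then lysed with Steady-Glo for 30 min at room temperature before reading.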

[22] = HTS Assay for Allosteric Antagonists of the Human D2 Dopamine Receptor: Hit Validation in HTRF (AID 624455);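 further: stable D1 dopamine receptor cell line scored for blocking the D1 response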
Outline: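 First, antagonism was screened by calcium flux in a force-coupled, inducible Hek293 Trex D2 line challenged with EC80 dopamine. Hits then went into an HTRF assay in cells stably expressing D1, testing inhibition of the D1 response.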

[23] = target: Arylsulfatase A (Homo sapiens) (UniProt P15289); assay: qHTS screen for enhancers of Arylsulfatase A (ASA1): LOPAC Validation Assay (AID 720538); further: potency means the concentration at half of the fitted maximal effect
Outline: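 SV40-transformed fibroblasts from an MLD patient (ASA-I179S) were treated with compound for 48 h at 37 C. They were then lysed with 0.5 mM pNCS substrate (final) for 14 h at room temperature and stopped with NaOH; signal read by fluorescence (Ex 525/Em 598 nm), with increase denoting enhanced activity.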

[24] = qHTS for compounds that reverse cellular toxicity of Amyloid beta (A-beta) peptide in yeast: LOPAC Validation Assay (AID 720559)
Outline: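 Yeast expressing toxic A-beta grown with pinned compounds at 30 C for 48 hr. Growth measured as absorbance at 600 nm; data normalized to DMSO and to an equimolar FeCl3/clioquinol mixture as positive control.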

[25] = qHTS for Activators of Parkin Expression: LOPAC Validation Assay (NLuc Reporter) (AID 720572)
Outline: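 Parkin promoter-driven FLuc/NLuc neuronal reporter cells; 24 h plating, 7-pt dose response, 24 h at 37 C/5% CO2; FLuc then NanoLuc reagent, 10 min each, luminescence; DMSO/positive control normalized.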

Chain of D(1A) dopamine receptor (Homo sapiens) (P21728 whole entry, looked up): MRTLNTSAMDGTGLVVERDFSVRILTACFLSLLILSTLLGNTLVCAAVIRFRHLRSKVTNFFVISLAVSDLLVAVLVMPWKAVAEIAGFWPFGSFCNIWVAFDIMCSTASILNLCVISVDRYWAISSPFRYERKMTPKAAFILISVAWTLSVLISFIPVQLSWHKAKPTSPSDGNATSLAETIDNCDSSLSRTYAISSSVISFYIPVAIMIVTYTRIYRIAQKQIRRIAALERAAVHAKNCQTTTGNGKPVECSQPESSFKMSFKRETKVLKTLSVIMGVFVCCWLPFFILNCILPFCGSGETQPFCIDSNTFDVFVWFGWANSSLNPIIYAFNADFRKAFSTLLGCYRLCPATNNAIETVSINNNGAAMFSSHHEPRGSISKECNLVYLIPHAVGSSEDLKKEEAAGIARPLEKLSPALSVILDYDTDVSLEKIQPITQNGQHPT
Chain of Peptidyl-prolyl cis-trans isomerase NIMA-interacting 1 (Homo sapiens) (Q13526 whole entry, looked up): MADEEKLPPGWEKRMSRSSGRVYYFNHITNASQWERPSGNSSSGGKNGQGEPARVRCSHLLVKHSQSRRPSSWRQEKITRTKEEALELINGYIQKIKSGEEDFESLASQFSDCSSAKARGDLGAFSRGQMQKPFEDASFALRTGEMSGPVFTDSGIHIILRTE
Chain of Beta-2 adrenergic receptor (Homo sapiens) (P07550 whole entry, looked up): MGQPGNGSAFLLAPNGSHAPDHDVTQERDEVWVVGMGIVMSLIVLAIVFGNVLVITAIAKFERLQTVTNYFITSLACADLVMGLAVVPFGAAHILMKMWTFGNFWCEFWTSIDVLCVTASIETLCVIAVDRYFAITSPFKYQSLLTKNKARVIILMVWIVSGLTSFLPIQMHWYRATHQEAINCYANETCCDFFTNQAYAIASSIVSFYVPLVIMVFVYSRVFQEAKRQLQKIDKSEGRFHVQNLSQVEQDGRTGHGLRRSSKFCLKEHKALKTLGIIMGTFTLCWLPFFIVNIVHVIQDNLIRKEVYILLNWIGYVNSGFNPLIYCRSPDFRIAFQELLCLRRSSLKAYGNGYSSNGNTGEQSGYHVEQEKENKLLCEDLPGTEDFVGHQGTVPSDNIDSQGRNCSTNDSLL
Chain of Ubiquitin carboxyl-terminal hydrolase 2 (Homo sapiens) (O75604 whole entry, looked up): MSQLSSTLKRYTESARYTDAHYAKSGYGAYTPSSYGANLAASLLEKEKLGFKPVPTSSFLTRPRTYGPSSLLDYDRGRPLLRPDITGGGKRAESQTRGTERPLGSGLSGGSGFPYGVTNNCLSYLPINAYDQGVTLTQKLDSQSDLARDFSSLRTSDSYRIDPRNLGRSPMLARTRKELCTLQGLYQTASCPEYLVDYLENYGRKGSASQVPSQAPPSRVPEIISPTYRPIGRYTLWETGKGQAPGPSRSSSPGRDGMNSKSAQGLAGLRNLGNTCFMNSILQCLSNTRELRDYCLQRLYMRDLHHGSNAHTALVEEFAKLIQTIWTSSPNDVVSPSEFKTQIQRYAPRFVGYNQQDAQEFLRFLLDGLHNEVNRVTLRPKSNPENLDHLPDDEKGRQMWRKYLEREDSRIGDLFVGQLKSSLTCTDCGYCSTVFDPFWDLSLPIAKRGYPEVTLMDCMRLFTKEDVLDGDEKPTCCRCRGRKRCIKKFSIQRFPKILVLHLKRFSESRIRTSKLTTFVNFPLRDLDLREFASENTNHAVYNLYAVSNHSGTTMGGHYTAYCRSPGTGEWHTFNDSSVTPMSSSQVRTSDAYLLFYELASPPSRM
Chain of Glucagon-like peptide 1 receptor (Homo sapiens) (P43220 whole entry, looked up): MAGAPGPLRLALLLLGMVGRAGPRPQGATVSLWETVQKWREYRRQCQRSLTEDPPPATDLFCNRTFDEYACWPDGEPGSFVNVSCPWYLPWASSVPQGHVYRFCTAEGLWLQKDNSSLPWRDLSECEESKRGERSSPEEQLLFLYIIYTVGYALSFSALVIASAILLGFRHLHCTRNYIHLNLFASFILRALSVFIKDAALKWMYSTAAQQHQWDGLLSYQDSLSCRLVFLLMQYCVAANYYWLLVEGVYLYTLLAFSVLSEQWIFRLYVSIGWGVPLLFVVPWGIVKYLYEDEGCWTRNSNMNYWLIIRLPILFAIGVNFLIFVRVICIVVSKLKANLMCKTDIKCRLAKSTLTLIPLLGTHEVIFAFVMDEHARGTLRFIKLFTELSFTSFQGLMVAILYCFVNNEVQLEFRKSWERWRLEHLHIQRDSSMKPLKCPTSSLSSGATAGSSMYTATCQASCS
Chain of Glutaminase kidney isoform, mitochondrial (Homo sapiens) (O94925 whole entry, looked up, canonical isoform): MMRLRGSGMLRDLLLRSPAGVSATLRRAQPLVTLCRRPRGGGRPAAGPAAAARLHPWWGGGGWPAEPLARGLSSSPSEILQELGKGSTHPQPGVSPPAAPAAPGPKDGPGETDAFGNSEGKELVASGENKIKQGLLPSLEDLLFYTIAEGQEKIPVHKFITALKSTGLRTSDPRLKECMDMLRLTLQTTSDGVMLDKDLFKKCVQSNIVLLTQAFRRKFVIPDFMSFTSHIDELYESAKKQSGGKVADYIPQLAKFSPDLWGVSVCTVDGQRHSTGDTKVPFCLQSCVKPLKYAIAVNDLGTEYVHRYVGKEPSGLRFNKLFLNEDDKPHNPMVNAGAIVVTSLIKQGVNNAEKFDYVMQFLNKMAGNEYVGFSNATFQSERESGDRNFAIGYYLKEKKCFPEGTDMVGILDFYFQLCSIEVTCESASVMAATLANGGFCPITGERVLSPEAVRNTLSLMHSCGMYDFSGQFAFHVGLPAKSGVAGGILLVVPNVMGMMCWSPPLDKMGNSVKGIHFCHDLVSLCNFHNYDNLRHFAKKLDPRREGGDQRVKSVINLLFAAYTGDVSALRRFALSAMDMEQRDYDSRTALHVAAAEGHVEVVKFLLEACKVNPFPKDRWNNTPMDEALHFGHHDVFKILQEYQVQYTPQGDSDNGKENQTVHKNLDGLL
Chain of Methanococcus maripaludis chaperonin (MmCpn) (Q6LX38 1-543): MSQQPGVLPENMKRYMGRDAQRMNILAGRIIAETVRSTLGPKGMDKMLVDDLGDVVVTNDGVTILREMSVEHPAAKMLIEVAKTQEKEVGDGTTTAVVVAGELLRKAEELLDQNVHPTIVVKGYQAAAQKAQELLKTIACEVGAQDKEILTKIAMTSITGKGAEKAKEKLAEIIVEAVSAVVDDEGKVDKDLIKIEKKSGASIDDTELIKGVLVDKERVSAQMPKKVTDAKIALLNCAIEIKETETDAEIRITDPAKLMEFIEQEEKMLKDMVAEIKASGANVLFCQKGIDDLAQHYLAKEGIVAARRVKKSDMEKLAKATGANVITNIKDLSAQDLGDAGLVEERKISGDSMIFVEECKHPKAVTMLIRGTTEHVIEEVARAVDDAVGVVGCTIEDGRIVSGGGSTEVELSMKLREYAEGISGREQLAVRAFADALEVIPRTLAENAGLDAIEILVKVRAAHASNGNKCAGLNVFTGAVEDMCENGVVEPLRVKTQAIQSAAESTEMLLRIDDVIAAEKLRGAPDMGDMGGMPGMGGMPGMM
Chain of Phosphoglycerate kinase, glycosomal (Trypanosoma brucei brucei) (P07378 whole entry, looked up): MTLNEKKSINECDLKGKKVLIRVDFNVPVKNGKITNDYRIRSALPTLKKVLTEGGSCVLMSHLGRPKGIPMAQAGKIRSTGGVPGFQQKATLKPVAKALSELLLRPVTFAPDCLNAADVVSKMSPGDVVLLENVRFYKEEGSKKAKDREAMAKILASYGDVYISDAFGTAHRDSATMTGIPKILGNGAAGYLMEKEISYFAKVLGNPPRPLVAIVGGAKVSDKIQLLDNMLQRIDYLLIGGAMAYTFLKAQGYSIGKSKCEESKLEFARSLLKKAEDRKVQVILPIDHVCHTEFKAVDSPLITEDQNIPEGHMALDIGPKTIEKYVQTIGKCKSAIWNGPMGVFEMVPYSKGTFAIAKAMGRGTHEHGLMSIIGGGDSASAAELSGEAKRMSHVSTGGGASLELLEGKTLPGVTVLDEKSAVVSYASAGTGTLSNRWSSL
Chain of Flap endonuclease 1 (Homo sapiens) (P39748 whole entry, looked up): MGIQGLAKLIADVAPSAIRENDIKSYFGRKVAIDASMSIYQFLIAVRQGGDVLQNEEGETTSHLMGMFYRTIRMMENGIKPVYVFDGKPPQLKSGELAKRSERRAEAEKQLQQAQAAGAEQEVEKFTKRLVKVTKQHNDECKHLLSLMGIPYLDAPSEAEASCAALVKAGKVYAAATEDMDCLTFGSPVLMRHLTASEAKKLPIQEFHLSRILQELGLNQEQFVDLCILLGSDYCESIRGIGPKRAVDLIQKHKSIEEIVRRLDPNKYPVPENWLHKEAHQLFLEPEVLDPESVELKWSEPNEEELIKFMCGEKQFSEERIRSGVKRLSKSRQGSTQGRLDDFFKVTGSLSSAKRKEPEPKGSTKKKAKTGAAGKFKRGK
Chain of Tumor susceptibility gene 101 protein (Homo sapiens) (Q99816 whole entry, looked up, the tested form may be a part): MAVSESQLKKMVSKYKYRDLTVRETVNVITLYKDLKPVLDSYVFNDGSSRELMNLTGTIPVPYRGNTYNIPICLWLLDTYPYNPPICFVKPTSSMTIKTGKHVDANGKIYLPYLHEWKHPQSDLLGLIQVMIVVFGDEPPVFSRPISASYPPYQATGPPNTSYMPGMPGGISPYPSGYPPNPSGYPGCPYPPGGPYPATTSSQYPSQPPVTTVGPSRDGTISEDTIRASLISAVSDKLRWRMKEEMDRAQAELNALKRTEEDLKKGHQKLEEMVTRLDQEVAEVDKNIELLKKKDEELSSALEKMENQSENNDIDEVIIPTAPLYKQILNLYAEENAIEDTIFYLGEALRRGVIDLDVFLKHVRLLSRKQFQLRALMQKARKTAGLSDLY

CCc1ccc(/C=C2/SC(=S)NC2=O)cc1
outcome [1]: inactive
outcome [2]: inactive
Potency [3]: inactive
Potency [4]: inactive
Potency [5]: inactive
outcome [6]: inactive
outcome [7]: inactive
Potency [8]: inactive
outcome [9]: inactive
outcome [10]: inactive
outcome [11]: inactive
Potency [12]: inactive
outcome [13]: inactive
Potency [14]: inactive
Potency [15]: inactive
outcome [16]: inactive
Potency [17]: inactive
Potency [18]: inactive
outcome [19]: inactive
outcome [20]: inactive
outcome [21]: inactive
outcome [22]: inactive
Potency [23]: 15.1 µM (active)
outcome [24]: inactive
outcome [25]: inactive
